Laboratory results reported in publication PMC8384837, “Expanding the binding specificity for RNA recognition by a PUF domain”.

Tests used:
Experiment in all cases: yeast three-hybrid, YBZ-1, SC-Leu-His + 0.5 mM 3-AT, 4 days
Settings in all cases: tags: N-Gal4 AD-HA kept; label: inside an RPR1-promoter hybrid RNA with tandem MS2 sites; ssRNA
PUM1 PUF domain R5-KYG = PUM1 PUF domain R5-KYG (Homo sapiens, UniProt Q14671 828-1176, C1007K;R1008Y;Q1011G)
How it was run: (§1)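 The interaction score is the log change in how often each variant appears, from input to selection. Frequencies came from PCR-amplified, Illumina-sequenced repeat regions of Pumilio-1 PUF domain libraries grown in strain YBZ-1 (LexA–MS2 coat fusion, HIS3 reporter) alongside matching RNA elements. Input plates were SC-Leu and selection plates were SC-Leu-His + 0.5 mM 3-AT, each for four days, and the log2 calculation used a pseudocount of 1 where a variant was absent.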

PUM1 PUF domain R1-CFK = PUM1 PUF domain R1-CFK (Homo sapiens, UniProt Q14671 828-1176, S863C;R864F;Q867K)
How it was run: as §1

PUM1 PUF domain R7-GSR = PUM1 PUF domain R7-GSR (Homo sapiens, UniProt Q14671 828-1176, S1079G;N1080S;E1083R)
How it was run: as §1

PUM1 PUF domain R1-KRD = PUM1 PUF domain R1-KRD (Homo sapiens, UniProt Q14671 828-1176, S863K;Q867D)
How it was run: as §1

PUM1 PUF domain R6-FRE = biological target: T1, PUM1 PUF domain R6-FRE (Homo sapiens, UniProt Q14671 828-1176, N1043F;Y1044R;Q1047E)
T1 sequence: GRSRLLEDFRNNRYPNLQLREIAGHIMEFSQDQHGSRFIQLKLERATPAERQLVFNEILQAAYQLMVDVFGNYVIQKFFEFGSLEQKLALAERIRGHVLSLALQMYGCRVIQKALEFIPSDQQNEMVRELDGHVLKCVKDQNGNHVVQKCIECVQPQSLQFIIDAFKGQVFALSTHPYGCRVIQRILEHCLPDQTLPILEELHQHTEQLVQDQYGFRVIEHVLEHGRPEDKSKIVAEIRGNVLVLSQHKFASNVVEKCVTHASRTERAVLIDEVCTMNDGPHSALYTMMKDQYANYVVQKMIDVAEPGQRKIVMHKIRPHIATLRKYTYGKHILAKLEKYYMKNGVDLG
How it was run: as §1

PUM1 PUF domain R4-CCM = PUM1 PUF domain R4-CCM (Homo sapiens, UniProt Q14671 828-1176, N971C;H972C;Q975M)
How it was run: as §1

PUM1 PUF domain R2-KFG = PUM1 PUF domain R2-KFG (Homo sapiens, UniProt Q14671 828-1176, N899K;Y900F;Q903G)
How it was run: as §1

PUM1 PUF domain R4-WGF = PUM1 PUF domain R4-WGF (Homo sapiens, UniProt Q14671 828-1176, N971W;H972G;Q975F)
How it was run: as §1

PUM1 PUF domain R4-WAT = PUM1 PUF domain R4-WAT (Homo sapiens, UniProt Q14671 828-1176, N971W;H972A;Q975T)
How it was run: as §1

PUM1 PUF domain R4-SMR = PUM1 PUF domain R4-SMR (Homo sapiens, UniProt Q14671 828-1176, N971S;H972M;Q975R)
How it was run: as §1

PUM1 PUF domain R5-KYG, sequence (Q14671 828-1176 C1007K/R1008Y/Q1011G): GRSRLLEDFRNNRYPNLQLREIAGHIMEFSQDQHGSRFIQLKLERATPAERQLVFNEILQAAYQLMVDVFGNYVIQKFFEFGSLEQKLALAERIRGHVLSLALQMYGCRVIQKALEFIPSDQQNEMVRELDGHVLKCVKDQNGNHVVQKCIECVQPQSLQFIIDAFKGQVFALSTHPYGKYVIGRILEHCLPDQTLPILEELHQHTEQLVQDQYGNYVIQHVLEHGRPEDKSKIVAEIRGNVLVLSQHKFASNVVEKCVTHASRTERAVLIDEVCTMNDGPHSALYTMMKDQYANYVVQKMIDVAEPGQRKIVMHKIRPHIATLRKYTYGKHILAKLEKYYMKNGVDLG

GGCUAGAACUAGUGGAUCCCCCGGCGCCCGGCGGCUCGAGCCCGGGUAAGUGUGAAUAGUCUGCAUGCCGCCGGGCGCCAUGCCUGCAGGUCGACUCUAGAAAACAUG
binding signal (PUM1 PUF domain R5-KYG): 2.74 log2 enrichment (interaction score)

GGCUAGAACUAGUGGAUCCCCCGGCGCCCGGCGGCUCGAGCCCGGGUAAGUGUAAAUUGUCUGCAUGCCGCCGGGCGCCAUGCCUGCAGGUCGACUCUAGAAAACAUG
binding signal (PUM1 PUF domain R1-CFK): 3.31 log2 enrichment (interaction score)

GGCUAGAACUAGUGGAUCCCCCGGCGCCCGGCGGCUCGAGCCCGGGUAAGUUUAAAUAGUCUGCAUGCCGCCGGGCGCCAUGCCUGCAGGUCGACUCUAGAAAACAUG
binding signal (PUM1 PUF domain R7-GSR): 4.22 log2 enrichment (interaction score)

GGCUAGAACUAGUGGAUCCCCCGGCGCCCGGCGGCUCGAGCCCGGGUAAGUGUCAAUAGUCUGCAUGCCGCCGGGCGCCAUGCCUGCAGGUCGACUCUAGAAAACAUG
binding signal (PUM1 PUF domain R5-KYG): 5.55 log2 enrichment (interaction score)

GGCUAGAACUAGUGGAUCCCCCGGCGCCCGGCGGCUCGAGCCCGGGUAAGUGUAAAUCGUCUGCAUGCCGCCGGGCGCCAUGCCUGCAGGUCGACUCUAGAAAACAUG
binding signal (PUM1 PUF domain R1-KRD): 3.37 log2 enrichment (interaction score)

GGCUAGAACUAGUGGAUCCCCCGGCGCCCGGCGGCUCGAGCCCGGGUAAGUGUAAAUAGUCUGCAUGCCGCCGGGCGCCAUGCCUGCAGGUCGACUCUAGAAAACAUG
binding signal (PUM1 PUF domain R6-FRE): 3.3 log2 enrichment (interaction score)
binding signal (PUM1 PUF domain R4-CCM): 1.07 log2 enrichment (interaction score)
binding signal (PUM1 PUF domain R2-KFG): 7.86 log2 enrichment (interaction score)
binding signal (PUM1 PUF domain R4-WGF): 4.73 log2 enrichment (interaction score)
binding signal (PUM1 PUF domain R5-KYG): 3.77 log2 enrichment (interaction score)

GGCUAGAACUAGUGGAUCCCCCGGCGCCCGGCGGCUCGAGCCCGGGUAAGUGUAUAUAGUCUGCAUGCCGCCGGGCGCCAUGCCUGCAGGUCGACUCUAGAAAACAUG
binding signal (PUM1 PUF domain R4-CCM): 2.39 log2 enrichment (interaction score)

GGCUAGAACUAGUGGAUCCCCCGGCGCCCGGCGGCUCGAGCCCGGGUAAGUGUACAUAGUCUGCAUGCCGCCGGGCGCCAUGCCUGCAGGUCGACUCUAGAAAACAUG
binding signal (PUM1 PUF domain R4-WAT): 2.53 log2 enrichment (interaction score)
binding signal (PUM1 PUF domain R4-SMR): 2.97 log2 enrichment (interaction score)
